# Laboratory results published in PubChem BioAssay (NCI).
# Compounds without any hit were thinned out: in the full panel of roughly 79,000, 15% have a hit. A number with no mark means an inactive call. Active and inactive are the calls of the source. Rule as the data show it: active = growth inhibition above about 70%; inactive = the rest.
# What was measured:
# [1] = NCI Yeast Anticancer Drug Screen. Data for the rad50 strain (AID 155);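 also: 0% = growth of vehicle-only cultures of the same strain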; details: S. cerevisiae rad50 strain growth inhibition, hits give high values
# How it was run: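 A DNA repair-deficient yeast mutant serves as the test organism; compound-induced growth inhibition is calculated against vehicle-treated cells.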
# [2] = NCI Yeast Anticancer Drug Screen. Data for the mec2-1 strain (AID 157); details: S. cerevisiae mec2-1 strain, hits give high values
# How it was run: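 Growth inhibition is read against vehicle-treated controls after compound exposure of the mec2-1 yeast strain, which is defective in DNA damage repair or cell cycle control.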
# [3] = NCI Yeast Anticancer Drug Screen. Data for the sgs1 mgt1 strain (AID 161);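 also: 0% = growth of cultures given vehicle only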; details: S. cerevisiae sgs1 mgt1 strain, hits give high values
# How it was run: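 Percent growth inhibition was derived by comparing compound-exposed mutant yeast with vehicle-exposed cultures. The strain carries alterations in DNA damage repair.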
# [4] = NCI Yeast Anticancer Drug Screen. Data for the cln2 rad14 strain (AID 165);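 also: 0% = growth equal to vehicle treated cultures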; details: S. cerevisiae cln2 rad14 strain, hits give high values
# How it was run: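 Growth inhibition, relative to vehicle-treated controls, is the read-out. The test organism is a yeast strain with defined genetic alterations, cln2 rad14.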
# [5] = NCI Yeast Anticancer Drug Screen. Data for the bub3 strain (AID 167); details: S. cerevisiae bub3 mutant strain, hits give high values
# How it was run: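 Inhibition values come from growth of compound-treated mutant yeast normalised to vehicle-treated controls.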
# [6] = NCI Yeast Anticancer Drug Screen. Data for the mlh1 rad18 strain (AID 175); details: S. cerevisiae mlh1 rad18 strain growth inhibition, hits give high values
# How it was run: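 Cells of a genetically altered yeast strain, deficient in DNA damage repair, were treated with compound. Their growth was then compared with that of vehicle-treated cultures to give inhibition.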
# [7] = at 5.0 µM (retest, dose inferred, filed as 0.5)
# [8] = at 50.0 µM (retest, dose inferred, filed as 5.0)
SMILES,"growth inhibition [1, 7]","growth inhibition [1, 8]",growth inhibition ([1]; at 50.0 µM),"growth inhibition [2, 7]","growth inhibition [2, 8]",growth inhibition ([2]; at 50.0 µM),"growth inhibition [3, 7]","growth inhibition [3, 8]",growth inhibition ([3]; at 50.0 µM),"growth inhibition [4, 7]","growth inhibition [4, 8]",growth inhibition ([4]; at 50.0 µM),"growth inhibition [5, 7]","growth inhibition [5, 8]",growth inhibition ([5]; at 50.0 µM),"growth inhibition [6, 7]","growth inhibition [6, 8]",growth inhibition ([6]; at 50.0 µM)
O=C(N/N=C/c1cc(Br)cc(Br)c1[O-])c1ccccc1O.O=C(N/N=C/c1cc(Br)cc(Br)c1[O-])c1ccccc1O.[Ni+2],97% (active),98% (active),18.4%,98% (active),98% (active),87% (active),98% (active),99% (active),61.2%,93% (active),98% (active),31.6%,96% (active),97% (active),85.5% (active),96% (active),98% (active),55.6%
CC(=O)c1ccc([As]=O)cc1 (stereo not given),16%,100% (active),99.8% (active),19%,100% (active),99.8% (active),13%,99% (active),99.8% (active),-9%,99% (active),99.4% (active),-8%,100% (active),99.5% (active),14%,100% (active),99.5% (active)
CC(=O)[CH-]C(C)=O.CC(=O)[CH-]C(C)=O.[O-]c1ccccc1.[O-]c1ccccc1.[Ti+4],25%,25%,40.3%,20%,20%,0.3%,19%,19%,11.4%,21%,21%,15.2%,6%,6%,7.05%,-9%,-9%,16.9%
O=[As](O)(O)c1ccc(Cc2ccc([As](=O)(O)O)cc2)cc1,82% (active),100% (active),99.2% (active),62%,100% (active),99.5% (active),26%,99% (active),99% (active),59%,99% (active),98.5% (active),66%,100% (active),99.1% (active),78% (active),99% (active),99.2% (active)
N#CSCC(=O)O (tested in a mixture with another compound),2%,-6%,0.5%,2%,4%,7.4%,3%,5%,5.85%,-4%,3%,25.1%,-3%,-3%,6.3%,0%,-6%,-7.75%
CC(=O)OC1=CC2=CC[C@H]3[C@@H]4CCC(=O)[C@@]4(C)CC(=O)[C@]3(S)[C@@]2(C)CC1,14%,18%,77.5% (active),3%,8%,25.5%,8%,-20%,-4.4%,-16%,-70%,-15.7%,-8%,-3%,60.6%,-13%,11%,54.1%
CN(C)c1ccc(/C=C/c2cc3scc(-c4ccccc4)[n+]3c3ccccc23)cc1,-2%,87% (active),98.7% (active),4%,99% (active),99.5% (active),-1%,99% (active),99.4% (active),-3%,98% (active),99% (active),18%,97% (active),99% (active),14%,99% (active),99.2% (active)
CCOC(=O)c1ccc(N=Cc2ccc(N(CCCl)CCCl)cc2C)cc1,-4%,15%,49.5%,13%,22%,16.4%,14%,39%,67.7%,-8%,-15%,5.3%,-6%,2%,17.2%,25%,73% (active),37.9%
Nc1nc(N)c(-c2ccc(Cl)c(Cl)c2)c(COc2cccc(CNS(=O)(=O)c3cccc(S(=O)(=O)F)c3)c2)n1,-6%,92% (active),89.5% (active),-4%,70% (active),92.4% (active),-1%,85% (active),66.2%,-15%,60%,77.2% (active),-4%,62%,88.8% (active),-3%,83% (active),96.3% (active)
CC(Cl)CN1COc2c3c(c4ccccc4c2C1)CN(CC(C)Cl)CO3 (stereo not given),0%,98% (active),83.7% (active),2%,99% (active),68.8%,-3%,99% (active),82.8% (active),0%,95% (active),77.5% (active),0%,98% (active),66.4%,0%,97% (active),81.8% (active)
